# Rows were chosen to be rich in hits. Some 3.4% of all compounds tested hit in one or more screens of this group.
# TMEM16A act – activators or potentiators of mouse TMEM16A chloride channel | B-score at 10 µM | HEK293 TMEM16A/YFP-H148Q/I152L, iodide quench fluorescence; stronger effect = lower value | Q8BHY3 | hit rate 0.3% among 340,000;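 active = fluorescence-ratio B-score plate-corrected deviation score at least 3 library SD below zero, with starting fluorescence score within 5 deviations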;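 also: channel opened by trigger with iodide after compound preincubation; score built on the fluorescence ratio of max minus min over baseline; more negative score means more quench and so TMEM16A activation or potentiation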
# Target sequence (Q8BHY3 whole entry, looked up): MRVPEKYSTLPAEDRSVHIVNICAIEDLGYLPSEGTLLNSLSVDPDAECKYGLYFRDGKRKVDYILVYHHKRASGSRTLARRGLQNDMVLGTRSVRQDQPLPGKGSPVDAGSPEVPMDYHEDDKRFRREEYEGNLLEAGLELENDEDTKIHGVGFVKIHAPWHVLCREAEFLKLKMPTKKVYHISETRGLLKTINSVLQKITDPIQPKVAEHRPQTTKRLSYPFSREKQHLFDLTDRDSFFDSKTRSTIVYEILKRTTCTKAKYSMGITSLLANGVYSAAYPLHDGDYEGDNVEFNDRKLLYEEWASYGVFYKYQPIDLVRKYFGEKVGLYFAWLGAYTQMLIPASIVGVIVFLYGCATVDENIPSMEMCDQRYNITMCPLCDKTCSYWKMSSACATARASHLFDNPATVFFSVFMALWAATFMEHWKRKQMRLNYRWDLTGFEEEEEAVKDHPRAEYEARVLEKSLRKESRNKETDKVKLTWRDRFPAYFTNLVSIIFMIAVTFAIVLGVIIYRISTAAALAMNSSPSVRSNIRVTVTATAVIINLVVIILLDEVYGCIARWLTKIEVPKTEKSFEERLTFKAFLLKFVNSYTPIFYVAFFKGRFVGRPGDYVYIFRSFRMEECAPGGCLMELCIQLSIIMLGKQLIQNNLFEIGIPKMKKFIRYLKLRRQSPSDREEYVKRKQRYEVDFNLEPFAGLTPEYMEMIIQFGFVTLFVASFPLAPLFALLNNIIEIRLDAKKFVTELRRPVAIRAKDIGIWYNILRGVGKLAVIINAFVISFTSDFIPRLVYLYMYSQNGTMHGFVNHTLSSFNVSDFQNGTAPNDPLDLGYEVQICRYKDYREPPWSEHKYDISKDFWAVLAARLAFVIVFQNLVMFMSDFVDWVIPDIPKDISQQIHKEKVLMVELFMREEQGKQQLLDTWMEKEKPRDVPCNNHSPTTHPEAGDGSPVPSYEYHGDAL
# NTR1 ag – agonists of human neurotensin receptor NTR1 | NTR1-U2OS beta-arrestin-GFP spot imaging, agonist mode | activation, % at 20 µM | hit rate 0.17% among 330,000 | AID 493036;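 active = activation at or above 40% of the spot to cytoplasm intensity ratio, with at least 20 cells analyzed; inconclusive = wells under 20 cells, flagged as cytotoxic or low count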
# ANO1 block – mouse TMEM16A channel inhibition, primary screen; hit rate 1.2% among 310,000; normalized B-score (activity score, 25-100; higher = stronger inhibition) at 10 µM; Q8BHY3; AID 588511; HEK293 TMEM16A/YFP iodide influx fluorescence, ionomycin;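 active = ratio plate-corrected score three or more library SD toward inhibition, starting fluorescence score within five deviations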;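 also: score derived from kinetic fluorescence span divided by baseline fluorescence per well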
# MEKK3 PB1 HTS – modulators (inhibitors or enhancers) of MEK5 binding to human MEKK3 PB1 domain | Q99759 | bead-based flow cytometry, Alexa488-MEK5 binding to MEKK3; actives lie on both sides; 0 = blocked by unlabeled MEK5, 100 = vehicle | binding response (% of control), % at 10 µM | hit rate 1.4% among 290,000 | AID 1529;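 active = binding response more than 3 SD above or below the average of its plate-row segment, actives on both sides; inconclusive = wells at one plate position flagged as instrument error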;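 also: Alexa488 bead fluorescence after subtracting the streptavidin-only scavenger bead signal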
# MEKK2 WT-MEK5 – raises or lowers MEK5 binding to wildtype human MEKK2 PB1 domain | binding response (% of control), % at 10 µM | hit rate 1.1% among 290,000 | Q9Y2U5 | bead flow cytometry, Alexa488-MEK5 binding to MEKK2 WT; actives lie on both sides | AID 1531; in the data active = binding response below about 67% or above about 130%; inconclusive = no clear call, values can overlap the other calls; inactive = in between
# MEKK2 mut-MEK5 – signal of MEK5 binding to mutant human MEKK2 PB1 domain. hit rate 0.35% among 290,000. percent response, % at 10 µM. bead flow cytometry, Alexa488-MEK5 binding to MEKK2 mutant. AID 1530; in the data active = percent response above about 24%, passing the limit was not always enough
# TMEM16A reconf – TMEM16A (mouse) chloride channel inhibition, re-confirmation; shares compounds with ANO1 block; HEK293 TMEM16A/YFP-H148Q, iodide quench fluorescence; ionomycin added to raise cell calcium; inhibition, % at 10 µM; hit rate 39% among 2,300; AID 652189;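 active = mean duplicate percent inhibition, scaled so buffer wells are 0 and the reference blocker 100, over three buffer SD above buffer mean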
# HEK293 Ca mobil – alters calcium mobilization in TMEM16A HEK293 cells, counter-screen | shares compounds with ANO1 block | TMEM16A/YFP HEK293, Fluo4 calcium mobilization | calcium response (% of ionomycin), % at 10 µM | hit rate 2% among 2,300 | AID 652231;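 active = duplicate-averaged calcium signal over 20% of the ionomycin maximum, relative to buffer baseline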;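 also: each well's signal is peak minus trough fluorescence divided by its pre-addition baseline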
# YFP-HEK293 quench – counter-screen for TMEM16A inhibitors: effect in parental YFP-HEK293 cells | YFP ratio F(max-min)/F0 at 10 µM | iodide YFP quench, ionomycin | 2,300 tested, under 10 active | shares compounds with ANO1 block;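 active = yellow fluorescent protein signal ratio exceeding the buffer control mean by over 5 SD of those controls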;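 also: ratio is mean of duplicate wells from kinetic YFP trace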
# ClC-1 rat inh – selectivity of TMEM16A inhibitors: inhibition of rat ClC-1 chloride channel. ratio percent, % at 10 µM. 2,300 tested, under 10 active. shares compounds with ANO1 block. CHO ClC-1-YFP, iodide influx fluorescence quench; iodide control reads 0, buffer control 100;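 active = duplicate-mean ratio percent above the mean of iodide-only control wells, which defines zero, plus 5 of their SD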;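 also: higher percent means stronger block of ClC-1 iodide influx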
# Hits are given with their value; 0 = inactive; ? = inconclusive; - = no result shown.
SMILES,TMEM16A act,NTR1 ag,ANO1 block,MEKK3 PB1 HTS,MEKK2 WT-MEK5,MEKK2 mut-MEK5,TMEM16A reconf,HEK293 Ca mobil,YFP-HEK293 quench,ClC-1 rat inh
Cc1ccc(NC(=O)c2ccc(CN3CCc4ccccc4C3)cc2)cc1,0,0,25,-,-,-,0,0,0,0
CC1Sc2ccc(S(=O)(=O)CCC(=O)NCc3ccc(Cl)cc3)cc2NC1=O (stereo unspecified),0,0,25,0,0,0,0,0,0,0
CCCC(=O)NC(c1cccs1)c1cc([N+](=O)[O-])c2cccnc2c1O (stereo unspecified),0,-,0,0,0,0,-,-,-,-
Cc1ccc2c(c1)c1c(n2CC(O)Cn2nc(C)c(Br)c2C)CCCC1 (stereo unspecified),0,0,0,0,0,0,-,-,-,-
CC(C)(C)c1ccc(C(=O)Nc2ccc(CN3CCS(=O)(=O)CC3)cc2)cc1,0,0,25,0,0,0,20%,0,0,0
Cc1nc2ccccc2c2oc(C(=O)NCc3ccccn3)cc12,0,0,25,0,0,0,0,0,0,0
CC(C(=O)Nc1ccc(F)c(F)c1F)N(C)CCOc1ccccc1 (stereo unspecified),0,0,0,0,0,0,-,-,-,-
CCc1ccc(S(=O)(=O)NCCc2csc(-c3ccccc3)n2)s1,0,0,100,0,0,0,0,0,0,0
COC(=O)CSc1ncnc2scc(-c3ccccc3)c12,0,0,0,0,0,0,-,-,-,-
Cc1c(Cl)cccc1NC(=S)NC1CCCC1,0,0,0,0,0,0,-,-,-,-
CCOC(=O)c1ccccc1NC(=O)CSc1nnnn1C1CCCCC1,0,0,100,0,0,0,0,0,0,0
Cc1cc(NC(C)c2ccccc2)n2ncc(-c3ccccc3)c2n1 (stereo unspecified),0,0,100,0,0,0,0,0,0,0
O=C(COc1ccccc1)NNc1c2ccccc2nc2ccccc12,0,0,0,0,0,0,-,-,-,-
Cc1ccc(C(C)NC(=O)c2c(C)noc2C)cc1C (stereo unspecified),0,0,25,0,0,0,0,0,0,0
C#CCN(C(=O)c1cc(COc2cccc(C(F)(F)F)c2)on1)C1CCCCC1,0,0,100,0,0,0,54%,0,0,0
CN1CCN(C(=S)NC(=O)/C=C/c2cccc3ccccc23)CC1,0,0,0,0,0,0,-,-,-,-
CCOC(=O)c1[nH]c2ccc(OC)cc2c1NC(=S)N1CCN(c2cccc(C)c2C)CC1,0,0,0,0,0,0,-,-,-,-
CC(C)C1COC(c2cccn2Cc2ccccc2Cl)=N1 (stereo unspecified),0,0,0,0,0,0,-,-,-,-
Cc1ccccc1OCC(=O)Nc1ccc(C)c(S(=O)(=O)N2CCCCCC2)c1,0,0,25,-,-,-,0,0,0,0
COc1ccc(CNC(=O)COc2cc3c(c4oc(=O)cc(C)c24)CCC(C)(C)O3)cc1OC,0,0,0,0,0,0,-,-,-,-
CCOc1cc(/C=C2/C(=O)N(c3ccccc3)N=C2C)ccc1OC(=O)c1cccs1,0,0,25,0,0,0,0,0,0,0
CC1=C(C(N)=O)C(c2ccncc2)n2nc(-c3ccccc3Cl)nc2N1 (stereo unspecified),0,0,100,0,0,0,0,0,0,0
COc1ccc(CNC(=O)C2(CC3CC(c4ccccc4)=NO3)CCNCC2)cc1 (stereo unspecified),0,0,0,0,0,0,-,-,-,-
CCOC(=O)c1cc2c(nc1N)CC(C)(CC)OC2 (stereo unspecified),0,0,0,0,0,0,0,0,0,0
CCCOP(=O)(OCCC)C(NC(=O)C(C)(C)C)c1ccccc1 (stereo unspecified),0,0,0,0,0,0,-,-,-,-
SMILES,TMEM16A act,NTR1 ag,ANO1 block,MEKK3 PB1 HTS,MEKK2 WT-MEK5,MEKK2 mut-MEK5,TMEM16A reconf,HEK293 Ca mobil,YFP-HEK293 quench,ClC-1 rat inh
C#CCOCCOCCOCCNc1nc(N2CCN(C(=O)[C@H](CCCCN)n3cc([C@@H](N)C(C)CC)nn3)CC2)nc(N2CCN(C(=O)[C@H](CCCCN)n3cc([C@@H](N)CO)nn3)CC2)n1 (stereo partly specified),-,0,0,0,0,0,-,-,-,-
O=C(N/N=C/c1ccncc1)c1ccccc1[N+](=O)[O-],0,0,0,0,0,0,-,-,-,-
Nc1cnccc1C(=O)O,0,0,0,0,0,0,-,-,-,-
CCN1C=C(Cc2ccccc2C)C2=C(C1)C(c1ccccc1C)C(C#N)=C(N)O2 (stereo unspecified),0,0,0,0,0,0,-,-,-,-
COc1cccc(NC(=O)CN(C)C(=O)c2cccc(S(=O)(=O)N3CCN(c4ccc(F)cc4)CC3)c2)c1,0,0,100,-,-,-,0,0,0,0
COc1ccc(/C=N/NC(=O)c2cccnc2)cc1COc1ccc([N+](=O)[O-])c(C)c1,0,0,25,0,0,0,22.5%,0,0,0
CCCOc1ccc(C(=O)Nc2ccc3c(c2)OCO3)cc1,0,0,0,0,0,0,-,-,-,-
CCOC(=O)C1CCN(S(=O)(=O)c2ccc(C)cc2)CC1,0,0,0,0,0,0,-,-,-,-
Cc1c(C(N)=O)sc2ncn(CC(=O)N3CCC(C)CC3)c(=O)c12,0,0,0,0,0,0,-,-,-,-
COc1ccc(Cl)cc1NC(=O)CSc1nnc(Cc2ccc(C)cc2)c(=O)[nH]1,0,0,25,-,-,-,0,0,0,0
CCN(CC)S(=O)(=O)c1ccc(NS(=O)(=O)c2ccc3oc(=O)[nH]c3c2)cc1,0,0,0,0,0,0,-,-,-,-
Cc1cccc(S(=O)(=O)C(C#N)c2nc3ccccc3nc2N2CC(C)OC(C)C2)c1 (stereo unspecified),0,0,25,0,0,0,18.0%,0,0,0
O=C(O)CCNS(=O)(=O)c1ccc2ccccc2c1,0,0,100,0,0,0,0,0,0,0
Cc1cc(C)c(S(=O)(=O)Nc2ccccc2-c2ccccc2)c(C)c1,0,0,25,0,0,0,0,0,0,0
Cc1ccc(-n2nnnc2SCc2nnc(-c3ccccc3Br)o2)c(C)c1,0,0,100,0,0,0,0,0,0,0
Cc1ccc(C)c(CN2CCC(CNC(=O)Nc3ccc(Cl)cc3)CC2)c1,0,0,0,0,0,0,-,-,-,-
CCC(C)(C)n1nnnc1CN(Cc1ccc(Cl)cc1)Cc1ccco1,0,0,25,-,-,-,22.5%,0,0,0
